BAZ2B inh: BAZ2B (human) inhibition; Q9UIF8; AlphaScreen BAZ2B-H3K14Ac peptide displacement; Potency, µM (doses to about 114 µM), for the others: top-dose activity change, negative = inhibition, usual class: inhibitors; 4.4% of 360,000 active; AID 504333; note: % is set by controls: 0 for no effect and ±100 for the full control effect; nearly all actives have a fitted effect of over 60% in size
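In this displacement format the biotinylated H3(5-23) peptide acetylated at Lys14 serves as ligand at 50 nM, with BAZ2B at 50 nM in PBS pH 7.4 containing 0.01% Tween-20. Donor and acceptor beads are 10 ug/mL final.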
L3MBTL1 inh: L3MBTL1 (human) inhibition; Q9Y468; AlphaScreen L3MBTL1–H3K9me1 peptide binding; Potency, µM (doses to about 57.1 µM), inactives show top-dose activity, negative = inhibition, usual class: inhibitors; 0.66% of 230,000 active; note: % is set by controls: 0 for no effect and ±100 for the full control effect; nearly all actives have a fitted effect of over 60% in size
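Read-out is AlphaScreen signal from streptavidin donor and nickel chelate acceptor beads (10 ug/mL final each) bridging L3MBTL1 (50 nM) and biotinylated K9-monomethylated H3(1-15) peptide (75 nM), after 30 min compound exposure at room temperature.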
HP1b chromo inh: inhibitors of HP1-beta chromodomain binding to methylated histone tails. P83916. AlphaScreen HP1-beta / biotin-H3K9me3 peptide binding. Potency, µM (series often up to 114 µM), inactives show top-dose activity change, negative = inhibition, usual class: inhibitors. 0.56% of 390,000 active. AID 540317; note: nearly all actives have a fitted effect of over 70% in size
Target sequence (P83916 whole entry, looked up): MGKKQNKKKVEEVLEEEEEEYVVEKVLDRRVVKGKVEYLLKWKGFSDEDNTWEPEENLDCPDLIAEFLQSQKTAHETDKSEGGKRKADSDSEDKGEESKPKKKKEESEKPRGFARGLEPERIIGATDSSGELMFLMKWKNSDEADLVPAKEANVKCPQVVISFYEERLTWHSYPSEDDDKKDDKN
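Compound inhibition of the preformed complex between 50 nM HP1-beta and 50 nM biotinylated H3K9me3 peptide was read by AlphaScreen. Buffer was PBS pH 7.4 with 0.01% Tween-20. Incubations ran 30 min at room temperature, with 10 ug/mL donor/acceptor beads.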
G9a block: G9a (human) methyltransferase inhibition; 8.8% of 350,000 active; Potency, µM (highest dose often 102 µM), without a hit: top-dose activity, negative = inhibition, usual class: inhibitors; G9a H3K9 monomethylation, AlphaScreen, 2 h; Q96KQ7; note: % is set by controls: 0 for no effect and ±100 for the full control effect; nearly all actives have a fitted effect of over 75% in size
Target sequence (Q96KQ7 913-1193 limits assumed): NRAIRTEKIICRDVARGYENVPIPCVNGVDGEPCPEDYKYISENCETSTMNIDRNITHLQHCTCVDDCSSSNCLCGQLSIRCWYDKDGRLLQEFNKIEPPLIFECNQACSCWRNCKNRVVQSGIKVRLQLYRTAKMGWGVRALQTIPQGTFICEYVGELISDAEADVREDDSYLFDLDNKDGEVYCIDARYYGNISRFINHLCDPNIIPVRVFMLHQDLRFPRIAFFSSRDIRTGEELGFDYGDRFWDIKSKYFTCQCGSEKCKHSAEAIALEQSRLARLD
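Step 1: enzyme (final 20 nM) with compound, 15 min RT. Step 2: substrate peptide 500 nM and SAM 20 uM, 2 h RT. Step 3: anti-H3K9me1 antibody and AlphaScreen beads, 10 min, then plate read.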
Sfp PPTase inh: blocks B. subtilis Sfp PPTase activity; Q9F4F7; Biochemical Sfp PPTase activity, qHTS; Potency, µM, without a hit: largest response in the series, negative = inhibition, usual class: inhibitors; 3.5% of 310,000 active; AID 1490;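 note: the enzyme is Sfp with the accession as filed and its product quenches rhodamine fluorescence; 0% = enzyme reaction without inhibitor and -100% = no enzyme wells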
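Compounds were incubated with enzyme (final 15 nM) for 15 min at room temperature before substrate addition started the reaction. Fluorescence at 525 nm excitation, 598 nm emission was recorded immediately and after 30 minutes.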
JMJD2A Tudor inh: inhibitors of human JMJD2A Tudor domain; O75164; AlphaScreen JMJD2A-Tudor / H3K4me3 peptide binding; Potency, µM (highest dose often 114 µM), for the others: at the top dose activity change, negative = inhibition, usual class: inhibitors; 4.4% of 390,000 active; AID 504339; note: % is set by controls: 0 for no effect and ±100 for the full control effect; nearly all actives have a fitted effect of over 50% in size
Active calls of the source: *; ? = inconclusive; · = not tested or not shown; [ ] = dose if it differs, or a comment. Compounds with a hit are over-represented: about 12% of the library has one in this group of screens. Calls come from the whole dose curve; as a rule, active = well fitted curve in the direction sought with a large enough effect; inconclusive = small, poorly fitted or top-dose-only effect, or another doubt; inactive = no such curve, though single readings can be large; an effect the other way counts as inactive or inconclusive. Potency is the fitted concentration of half-maximal effect.

SMILES	BAZ2B inh	L3MBTL1 inh	HP1b chromo inh	G9a block	Sfp PPTase inh	JMJD2A Tudor inh
COC(=O)[C@@]1(Cc2ccc(F)cc2)[C@H]2c3cc(C(=O)N(C)C)n(Cc4ccc(C)o4)c3C[C@H]2CN1C(=O)c1ccccc1	·	·	·	·	15.8µM*	·
COc1cc(/C=N/NC(=S)NCCc2ccccc2)cc(OC)c1OC	-31.7%	·	10.7%	-7.0%	0.8%	?
CCn1c(-c2csc(C(C)C)c2)n[nH]c1=S	-10.5%	-8.0%	?	1.58µM*	-24.2%	10µM*
Cc1ccc(CNC(=O)Cn2c(=O)cc(C)c3c(C)nn(-c4cccc(F)c4)c32)cc1	-1.5%	·	-2.1%	5.6%[59 µM]	·	-1.0%
Cc1cc(C)c2c(N)c(C(=O)N3CCN(c4ncccn4)CC3)sc2n1	-1.5%	5.2%	45.6%	?	-17.3%	39.8µM*
O=Cc1c2[nH]c3ccccc3c2cc2[nH]c3ccccc3c12	·	·	·	2.9%[59 µM]	-4.7%	·
CC(C)(C)C(=O)Oc1cccc(Nc2ncnc3ccccc23)c1	-1.7%	·	35.1%	·	10.7%	-12.5%
COc1ccccc1CNC(=O)CSc1ccc(-c2sc(-c3ccccc3)nc2C)nn1	-38.5%	·	29.5%	-10.1%[59 µM]	·	-15.0%
CSc1nsc(SC)c1NC(=O)OCC1CCCO1 (centres undefined)	2.5%	-4.8%	24.9%	?	56.2µM*	-8.0%
Fc1ccc(Nc2nc(-c3cccnc3)nc3ccccc23)cc1	·	·	·	·	-20.7%	·
Cc1cccc(N=Nc2c(O)[nH]c3ccc(Br)cc23)c1	-22.1%	·	23.0%	44.7µM*	9.1%	-28.1%
CCCC1(C)SC(NC(C)=O)=NN1C(C)=O (centres undefined)	4.3%	-0.8%	12.8%	-27.0%	12.1%	-12.3%
CC(C)CCNC(=O)c1ccc2c(c1)NC(=O)C(CS(=O)(=O)Cc1ccc(F)cc1)N2 (centres undefined)	9.9%[57.1 µM]	·	9.3%	?	·	-16.5%
CCOc1ccccc1NC(=O)Nc1cc(C(=O)NCc2ccc(C)cc2)ccc1N1CCCC1	0.4%	·	33.7%	24.6%[59 µM]	·	-1.7%
CCN(CC)C(=O)c1sc(NC(=S)N2CCN(C(=O)C3CCCO3)CC2)c(C(=O)OC)c1C (centres undefined)	2.3%	·	26.7%	50.1µM*	-16.7%	-16.6%
Cc1cc(C)cc(N2C(=O)N(Cc3cc(=O)n4ccccc4n3)c3ccccc3S2(=O)=O)c1	-6.8%	·	26.4%	0.5%[59 µM]	·	-22.3%
CC1CCN(c2nc(-c3ccco3)c3c(c2C#N)CC(C)(C)OC3)CC1	10.1%	-16.0%	33.0%	?	14.1µM*	0.7%
C=CCSc1nnc(NC(=O)CSc2nc3ccccc3[nH]2)s1	-7.7%	-2.9%	26.8%	1.78µM*	17.4%	0.6%
Cc1ccc2c(=O)cc(C(=O)Nc3c(C(=O)c4ccc(F)cc4)oc4ccccc34)oc2c1C	-3.4%	·	10.5%	-27.4%[59 µM]	·	-21.9%
O=C1C(=O)c2ncccc2-c2cccnc21	·	·	·	-118.3%[2.33 µM]	0.631µM*	·
CCNC(=S)N1CCN(c2cccc(C(F)(F)F)c2)CC1	-4.5%	7.1%	32.4%	9.5%	15.7%	-15.2%
COc1ccc(-c2n[nH]c(C)c2-c2cc(OC)ccc2O)cc1	-33.4%	·	11.7%	?	39.8µM*	-34.8%
C#CCn1cc(/C=N/Nc2nc3ccccc3[nH]2)c2ccccc21	39.8µM*	-23.0%	?	50.1µM*	11.2µM*	50.1µM*
O=C(O)c1ccc(NS(=O)(=O)c2cccc(S(=O)(=O)c3ccc(Cl)c(Cl)c3)c2)cc1	2.9%	·	5.0%	12.4%[59 µM]	3.9%	-16.2%
CNC(=O)CSc1nnc(-c2ccccn2)n1Cc1ccco1	?	2.9%	33.4%	·	5.3%	-4.3%
COc1cc(C=C(c2nc3ccccc3s2)c2nc3ccccc3s2)ccc1O	35.5µM*	-19.1%	?	3.55µM*	-0.8%	44.7µM*

Screens as filed in PubChem.
